Reference: PubChem BioAssay (Tox21)
Results filed as inconclusive are left out. Active and inactive are the calls of the source. Unless noted, calls follow the shape of the full dose curve.

Columns and labels:
[1] = qHTS assay to identify small molecule agonists of the vitamin D receptor (VDR) signaling pathway - cell viability counter screen (AID 743224; active = well fitted curve in the direction sought with a large enough effect in the repeat runs; an effect the other way counts as inactive or inconclusive; also: series mostly up to about 63 µM; % is scaled to controls: 0 for no effect and ±100 for the full control effect; nearly all actives have a fitted effect of over 50% in size)
How it was run: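 VDR-bla cells, 4 h after plating, exposed to compounds for 16 h at 37C; viability then read in the same wells as CellTiter-Glo luminescence after 30 min at room temperature, following the bla FRET read.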

[2] = qHTS assay to identify small molecule antagonists of the vitamin D receptor (VDR) signaling pathway - cell viability counter screen (AID 743225; active = well fitted curve in the direction sought with a large enough effect in the repeat runs; an effect the other way counts as inactive or inconclusive; also: % is scaled to controls: 0 for no effect and ±100 for the full control effect; nearly all actives have a fitted effect of over 50% in size)
How it was run: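 Viability counter screen run in the same wells as the beta-lactamase reporter assay: HEK 293T VDR-UAS-bla cells, 16 h compound exposure at 37C with 3 nM (final) 1-alpha,25-dihydroxyvitamin D3. CellTiter-Glo luminescence, 30 min, room temperature.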

[3] = qHTS assay to identify small molecule agonists of the NFkB signaling pathway (AID 1159509; active = well fitted curve in the direction sought with a large enough effect in the signal ratio in the repeat runs, not every such curve was filed as active; the % refers to the signal ratio; also: series mostly up to about 61 µM; % is scaled to controls: 0 for no effect and ±100 for the full control effect)
How it was run: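 ME-180 NFkB-bla, 2,000 cells/well, overnight plating; cpd pinned in DMSO, 5 h 37 C; B/G FRET substrate 1.5 h RT; ex 405, em 460/530 nm.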

[4] = qHTS assay to identify small molecule agonists of the NFkB signaling pathway - cell viability counter screen (AID 1159515); also: series mostly up to about 61 µM; % is scaled to controls: 0 for no effect and ±100 for the full control effect; nearly all actives have a fitted effect of over 55% in size
How it was run: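 NFkB-bla ME-180 cells, 2,000/well, plated overnight at 37 C; compound added for 5 hr at 37 C. Viability read in the same wells as the bla reporter, by CellTiter-Glo luminescence after 30 min at room temperature.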

[5] = qHTS assay to identify small molecule agonists of the endoplasmic reticulum stress response signaling pathway (AID 1159516; active = well fitted activation curve with a large enough effect in the signal ratio in the repeat runs, not every such curve was filed as active; the % refers to the signal ratio; also: % is scaled to controls: 0 for no effect and ±100 for the full control effect)
How it was run: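 CellSensor ESRE-bla HeLa cells, 1,500 per well, plated overnight, then exposed to compounds for 5 hr at 37 C. Beta-lactamase reporter read with LiveBLAzer B/G FRET substrate after 2 hr at room temperature, 405 nm excitation, 460 and 530 nm emission.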

[6] = qHTS assay to identify small molecule agonists of the endoplasmic reticulum stress response signaling pathway - cell viability counter screen (AID 1159517);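 also: HeLa cells carrying an ER stress response element beta-lactamase reporter; series mostly up to about 61 µM; % is scaled to controls: 0 for no effect and ±100 for the full control effect; nearly all actives have a fitted effect of over 50% in size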
How it was run: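 CellTiter-Glo was added to wells already read for beta-lactamase FRET, and luminescence was recorded 30 min later. Cells: ESRE-bla HeLa, 1,500 per well, compound exposure 5 hr at 37 C.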

[7] = qHTS assay to identify small molecule antagonists of the retinoid-related orphan receptor gamma (ROR-gamma) signaling pathway - cell viability counter screen (AID 1159520; active = well fitted curve in the direction sought with a large enough effect in the repeat runs; an effect the other way counts as inactive or inconclusive; also: % is scaled to controls: 0 for no effect and ±100 for the full control effect; nearly all actives have a fitted effect of over 50% in size)
How it was run: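 Tet-on ROR gamma CHO cells (1,000/well) were plated 4 hr, given compounds in DMSO for 2 hr at 37 C, then induced with 1 uM final doxycycline for 16 hr. Viability was read as ATP by CellTiter-Glo luminescence after 30 min.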

[8] = molecular target: Nuclear receptor ROR-gamma (Homo sapiens) (UniProt P51449); experiment: qHTS assay to identify small molecule antagonists of the retinoid-related orphan receptor gamma (ROR-gamma) signaling pathway (AID 1159521; active = well fitted curve in the direction sought with a large enough effect in the repeat runs; an effect the other way counts as inactive or inconclusive)
How it was run: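 Luminescence readout (ONE-Glo, 30 min RT) after 16 h doxycycline induction; loss of signal scored as antagonism. CHO cells with TET-inducible RORγ and RORE-LUC reporter; compounds added 2 h before 1 uM final doxycycline.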

[9] = qHTS assay to identify small molecule agonists of the AP-1 signaling pathway - cell viability counter screen (AID 1159525); also: nearly all actives have a fitted effect of over 55% in size
How it was run: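 ME-180 AP-1-bla, 2500 cells/well, Opti-MEM + 0.5% dialyzed FBS; overnight 37 °C; cpd 15-pt titration, 5 h 37 °C; CellTiter-Glo 30 min RT; luminescence read; normalised to TOAB and DMSO controls.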

[10] = qHTS assay to identify small molecule agonists of the AP-1 signaling pathway (AID 1159526); also: % is scaled to controls: 0 for no effect and ±100 for the full control effect

O=c1[nH]c(=O)n([C@H]2O[C@H](CO)[C@@H](O)[C@@H]2O)cc1/C=C\Br
inactive: outcome [1] | outcome [2] | outcome [3] | outcome [4] | outcome [5] | outcome [6] | Potency [7] | Potency [8] | outcome [9] | Potency [10]

O=C1C(CCS(=O)c2ccccc2)C(=O)N(c2ccccc2)N1c1ccccc1 (stereo unspecified)
inactive: outcome [3] | outcome [4] | outcome [5] | outcome [6] | Potency [7] | Potency [8] | outcome [9] | Potency [10]

CCCCN(CCO)CCO
inactive: outcome [1] | outcome [3] | outcome [4] | outcome [5] | outcome [6] | Potency [7] | Potency [8] | outcome [9] | Potency [10]

C1=C\CC/C=C\CC/C=C\CC/1
inactive: outcome [1] | outcome [2] | outcome [3] | outcome [4] | outcome [5] | outcome [6] | Potency [7] | Potency [8] | outcome [9] | Potency [10]

Cc1cc(C)cc(OCC2CNC(=O)O2)c1 (stereo unspecified)
inactive: outcome [1] | outcome [3] | outcome [4] | outcome [5] | outcome [6] | Potency [7] | Potency [8] | outcome [9] | Potency [10]

C#CC(C)(O)CC(C)C (stereo unspecified)
inactive: outcome [1] | outcome [2] | outcome [3] | outcome [4] | outcome [5] | outcome [6] | Potency [7] | Potency [8] | outcome [9] | Potency [10]

CO
inactive: outcome [1] | outcome [3] | outcome [4] | outcome [5] | outcome [6] | Potency [7] | Potency [8] | outcome [9] | Potency [10]

CCC(C(=O)NC(N)=O)c1ccccc1 (stereo unspecified)
inactive: outcome [1] | outcome [3] | outcome [4] | outcome [5] | outcome [6] | Potency [7] | Potency [8] | outcome [9] | Potency [10]

N#CC1(O)CCCCC1
inactive: outcome [1] | outcome [2] | outcome [3] | outcome [4] | outcome [5] | outcome [6] | Potency [7] | Potency [8] | outcome [9] | Potency [10]

N[C@@H](CS)C(=O)O
inactive: outcome [1] | outcome [3] | outcome [4] | outcome [5] | outcome [6] | Potency [7] | Potency [8] | outcome [9] | Potency [10]

CCOC(=O)Cn1c(=O)sc2cccc(Cl)c21
inactive: outcome [1] | outcome [2] | outcome [3] | outcome [4] | outcome [5] | outcome [6] | Potency [7] | Potency [8] | outcome [9] | Potency [10]

NCCN1CCNC1=O
inactive: outcome [1] | outcome [3] | outcome [4] | outcome [5] | outcome [6] | Potency [7] | Potency [8] | outcome [9] | Potency [10]

FC(F)(F)C(F)(F)C(F)(F)C(F)(F)C(F)(F)C(F)(F)C(F)(F)C(F)(F)C(F)(F)C(F)(F)F
inactive: activity change, negative = cytotoxicity [1] 9.06% [at 5.95 µM] | activation [3] -0.0985% [at 6.95 µM] | activity, negative = cytotoxic [4] 0.724% [at 6.95 µM] | activation [5] -9% [at 6.95 µM] | activity change, negative = cytotoxicity [6] -26.7% [at 6.95 µM] | activity, negative = cytotoxicity [7] 0.201% [at 8.39 µM] | activity change, negative = inhibition [8] 29.3% [at 8.39 µM] | viability change, negative = cytotoxic [9] -11.9% [at 6.97 µM] | activation [10] 7.26% [at 6.97 µM]

NCC[C@H](O)C(=O)N[C@@H]1C[C@H](N)[C@@H](O[C@H]2O[C@H](CN)[C@@H](O)[C@H](O)[C@H]2O)[C@H](O)[C@H]1O[C@H]1O[C@H](CO)[C@@H](O)[C@H](N)[C@H]1O
inactive: activity change, negative = cytotoxicity [1] 7.01% [at 0.55 µM] | activation [3] 0.167% [at 0.628 µM] | activity, negative = cytotoxic [4] 8.7% [at 0.628 µM] | activation [5] -0.818% [at 0.628 µM] | activity change, negative = cytotoxicity [6] 6.85% [at 0.628 µM] | activity, negative = cytotoxicity [7] 3.36% [at 0.349 µM] | activity change, negative = inhibition [8] 19% [at 0.35 µM] | viability change, negative = cytotoxic [9] 8.93% [at 0.29 µM] | activation [10] 12.3% [at 0.29 µM]

Nc1[nH]c(=O)ncc1F
inactive: outcome [1] | outcome [2] | outcome [3] | outcome [4] | outcome [5] | outcome [6] | Potency [7] | Potency [8] | outcome [9] | Potency [10]

C=C[Si](OC)(OC)OC
inactive: outcome [1] | outcome [2] | outcome [3] | outcome [4] | outcome [5] | outcome [6] | Potency [7] | Potency [8] | outcome [9] | Potency [10]

Cn1cnc2c(=O)[nH]c(N)nc21
inactive: outcome [1] | outcome [2] | outcome [3] | outcome [4] | outcome [5] | outcome [6] | Potency [7] | Potency [8] | outcome [9] | Potency [10]

OCCN1C[C@H](O)[C@@H](O)[C@H](O)[C@H]1CO
inactive: outcome [1] | outcome [2] | outcome [3] | outcome [4] | outcome [5] | outcome [6] | Potency [7] | Potency [8] | outcome [9] | Potency [10]

O=C(O)/C=C/c1ccc(Cn2ccnc2)cc1
inactive: outcome [1] | outcome [3] | outcome [4] | outcome [5] | outcome [6] | Potency [7] | Potency [8] | outcome [9] | Potency [10]

CC(=O)O[C@H](CC(=O)[O-])C[N+](C)(C)C
inactive: outcome [1] | outcome [2] | outcome [3] | outcome [4] | outcome [5] | outcome [6] | Potency [7] | Potency [8] | outcome [9] | Potency [10]

COc1cc(C)cc(O)c1
inactive: outcome [1] | outcome [3] | outcome [4] | outcome [5] | outcome [6] | Potency [7] | Potency [8] | outcome [9] | Potency [10]

COC(=O)[C@H]1[C@H]2C[C@@H]3c4[nH]c5cc(OC)ccc5c4CCN3C[C@H]2C[C@@H](OC(=O)COc2ccc(OC)cc2)[C@@H]1OC
inactive: outcome [1] | outcome [3] | outcome [4] | outcome [5] | outcome [6] | Potency [7] | Potency [8] | outcome [9] | Potency [10]

NC(=O)c1c(Cl)cccc1Cl
inactive: outcome [1] | outcome [2] | outcome [3] | outcome [4] | outcome [5] | outcome [6] | Potency [7] | Potency [8] | outcome [9] | Potency [10]

c1ccc(SCCSc2ccccc2)cc1
inactive: outcome [1] | outcome [3] | outcome [4] | outcome [5] | outcome [6] | Potency [7] | Potency [8] | outcome [9] | Potency [10]

CC1=CCC2C(C1)C2(C)C (stereo unspecified)
inactive: outcome [1] | outcome [2] | outcome [3] | outcome [4] | outcome [5] | outcome [6] | Potency [7] | Potency [8] | outcome [9] | Potency [10]
